Compound activity from PubChem BioAssay.
miR-21 reporter – qHTS Assay for Modulators of miRNAs and/orActivators of miR-21 | HeLa miR-21 FLuc reporter, luciferase, 48 h | Potency, µM (doses to about 38.3 µM), for inactives: at the top dose activity change, positive = activation, most hits filed as activators | 340,000 tested, under 10 active | AID 2288, 2010;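 also: % of control where 0% means no effect; miR-21 action dims this reporter so a rising signal means less miR-21 action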
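Luminescence from a firefly luciferase reporter carrying a miR-21 binding site downstream, stably expressed under a CMV promoter in HeLa cells that make miR-21 endogenously, reports miRNA modulation after 48 h compound exposure up to approximately 40uM final.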
DT40 TDP1 CPT – qHTS for Inhibitors of human tyrosyl-DNA phosphodiesterase 1 (TDP1): qHTS in cells in presence of CPT | chicken DT40 Tdp1-/-;hTDP1 cells + 20 nM CPT, ATP luminescence, 48 h | Potency, µM (doses to about 46.2 µM), for the others: top-dose activity change, negative = growth inhibition, actives largely listed as inhibitors | 420,000 tested, 12% active | AID 686979, 2013; also: potency is read from the fitted curve at half-maximal effect; % is scaled to controls: 0 for no effect and ±100 for the full control effect; nearly all actives have a fitted effect of over 55% in size
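Chicken DT40 Tdp1-/- cells stably complemented with human TDP1 were seeded at 400 cells/well in medium containing 20 nM camptothecin, exposed to pin-transferred compounds, and grown at 37 °C for at least 48 hr. Viability was read as ATP luminescence.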
TDP1 cell noCPT – qHTS for Inhibitors of human tyrosyl-DNA phosphodiesterase 1 (TDP1): qHTS in cells in absence of CPT | DT40 Tdp1-/- hTDP1 cells, no CPT, ATP luminescence, 48 h | Potency, µM (top dose mostly 46.2 µM), for inactives: at the top dose activity change, negative = growth inhibition, hits mostly inhibitors | 420,000 tested, 15% active | AID 686978, 2013; also: potency is read from the fitted curve at half-maximal effect; % is scaled to controls: 0 for no effect and ±100 for the full control effect; nearly all actives have a fitted effect of over 55% in size
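Growth of hTDP1-complemented DT40 Tdp1-knockout cells is measured by ATP luminescence after at least 48 hr compound exposure at 37 °C, with DMSO substituting for the 20 nM CPT used in the parallel screen.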
uPA surface inh – qHTS for Inhibitors of Cell Surface uPA Generation | cell surface uPA generation assay, qHTS | Potency, µM (series often up to 38.3 µM), for the others: at the top dose activity change, negative = inhibition, most hits filed as inhibitors | 330,000 tested, 0.31% active | AID 540303, 2011; active = well fitted inhibition curve with a large enough effect; inconclusive = small, poorly fitted or top-dose-only effect; inactive = no such curve, though single readings can be large or run the other way; tested in mouse RAW 264.7 cells; also: potency is read from the fitted curve at half-maximal effect; % is scaled to controls: 0 for no effect and ±100 for the full control effect; nearly all actives have a fitted effect of over 55% in size
TDP1 inh – qHTS Assay for Inhibitors of Tyrosyl-DNA Phosphodiesterase (TDP1) | 350,000 tested, 0.28% active | Potency, µM (series often up to 130 µM), inactives show at the highest dose activity change, negative = inhibition, usual class: inhibitors | recombinant TDP1, AlphaScreen DNA substrate cleavage | Tyrosyl-DNA phosphodiesterase 1 (Homo sapiens), Q9NUW8; also: potency is read from the fitted curve at half-maximal effect; % is scaled to controls: 0 for no effect and ±100 for the full control effect; nearly all actives have a fitted effect of over 40% in size
Target sequence (Q9NUW8 whole entry, looked up): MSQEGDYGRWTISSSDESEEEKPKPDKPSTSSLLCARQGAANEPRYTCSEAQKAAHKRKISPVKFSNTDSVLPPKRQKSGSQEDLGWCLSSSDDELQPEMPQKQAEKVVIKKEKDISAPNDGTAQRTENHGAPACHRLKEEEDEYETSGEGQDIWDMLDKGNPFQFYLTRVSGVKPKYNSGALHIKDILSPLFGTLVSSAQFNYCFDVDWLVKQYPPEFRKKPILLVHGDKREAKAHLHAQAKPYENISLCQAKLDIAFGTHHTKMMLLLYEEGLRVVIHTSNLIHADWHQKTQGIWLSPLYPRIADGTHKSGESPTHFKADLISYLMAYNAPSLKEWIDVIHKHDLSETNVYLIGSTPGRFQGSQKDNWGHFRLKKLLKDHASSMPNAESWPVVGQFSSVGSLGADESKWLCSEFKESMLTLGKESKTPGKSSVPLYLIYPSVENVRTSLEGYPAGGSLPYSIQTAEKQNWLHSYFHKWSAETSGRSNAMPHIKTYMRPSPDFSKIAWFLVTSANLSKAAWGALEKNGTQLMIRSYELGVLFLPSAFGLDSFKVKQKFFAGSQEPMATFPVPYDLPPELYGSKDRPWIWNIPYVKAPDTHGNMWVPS
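E. coli-derived human Tdp1, 1 nM final. Cpd preinc 15 min RT; substrate 15 nM final, 5 min RT; AS bead mix 10 ug/ml final, 10 min RT. Signal loss = tyrosine-FITC cleavage. No-enzyme wells = max signal.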
Numbers without * were called inactive; ? = inconclusive; / = no result shown; ! = not active in a repeat; [ ] = remark or other dose. This is a sample that favours compounds with a hit; in the whole collection about 16% have one here. Unless noted, calls follow the shape of the dose curve; as a rule, active = well fitted curve in the direction sought with a large enough effect; inconclusive = small, poorly fitted or top-dose-only effect, or another doubt; inactive = no such curve, though single readings can be large; an effect the other way counts as inactive or inconclusive.

SMILES	miR-21 reporter	DT40 TDP1 CPT	TDP1 cell noCPT	uPA surface inh	TDP1 inh
CN(C)c1nc(NCc2ccccc2)nc(N/N=C/c2ccc(Cl)cc2Cl)n1	0%	23µM*	?	3%	2%
O=C(CCCCCn1c(=S)[nH]c2cc3c(cc2c1=O)OCO3)N1CCN(c2ccccc2)CC1	-1%	?	-11%	-6%	-6%
CCOc1ccc2nc(C)cc(Nc3cccc([N+](=O)[O-])c3)c2c1	0%	3.3µM*	12µM*	-12%	2%
CCC1Sc2ccc(S(=O)(=O)Nc3ccc(OC)c(OC)c3)cc2NC1=O (centres undefined)	17%	21µM*	8.2µM*	-8%	4%
COc1cccc(-c2nc(SCC(=O)NC3CCCC3)c(-c3ccc(C)cc3)[nH]2)c1	?	?	?	/	10%
CCOC(=O)C1(S(=O)(=O)c2ccccc2)CCN(Cc2ccc(Cl)cc2)CC1	15%	?	?	1%	5%
Cc1ccc(S(=O)(=O)N2CCC(C(=O)N3CCc4ccccc43)CC2)cc1C	/	?	18µM*	18%	-8%
CC(=O)C1=CCC(c2ccccc2)N(S(=O)(=O)c2ccc(Cl)cc2)C1 (centres undefined)	/	?	15µM*	/	/
COc1ccc(CCn2c(C)cc(C(=O)CSc3nnc(N)s3)c2C)cc1	10%	?	?	3%	6%
COc1ccc2[nH]c(=O)c(CN(C(=O)c3cccc(Cl)c3)c3cccc(C)c3)cc2c1	-6%	16µM*	18µM*	/	7%
CCOC(=O)N1CCN(S(=O)(=O)c2ccc(OCC)c3ccccc23)CC1	0%	16µM*	23µM*	0%	2%
O=C(CCC(=O)N1CCOc2ccccc21)NCCCN1CCOCC1	-1%	-4%	-5%	3%	/
CCOC(=O)c1c(C)[nH]c(CCC(=O)Nc2cc(C)ccc2OC)c1C	1%	?	16µM*	/	8%
COc1ccc(CC(=O)Nc2ccc(-c3nc4cc(C)ccc4o3)c(O)c2)cc1OC	-31%	?	?	4%	2%
COc1ccccc1CNC(=O)CN1C(=O)c2ccccc2S1(=O)=O	1%	-2%	-7%	1%	/
COc1ccc(Cc2nnc(NC(=O)C3CCCO3)s2)cc1 (centres undefined)	-20%	-14%	-7%	2%	-4%
Cc1cc(S(=O)(=O)ON2C(=O)c3ccccc3C2=O)ccc1F	0%	3.3µM*	2.1µM*	20%	-13%
[O-]/C(=C(\C(=S)Nc1cccc2ccccc12)[n+]1ccccc1)c1ccc(Cl)s1	-5%	?	18µM*	-4%	-2%
CCn1c(C(=O)OC)cc2c1ccn2-c1ccc(F)cc1	-59%	18µM*	13µM*	-4%	9%
COc1ccc(F)cc1CN1CCN(c2ncnc3scc(-c4ccccc4)c23)CC1	1%	15µM*	16µM*	0%	8%
CCOc1ccc(CNC(=O)CCc2cn(Cc3ccccc3)c3ccccc23)cc1	-11%	-24%	?	?	1%
CC1=N/C(=C/c2ccc([N+](=O)[O-])cc2)C(=O)N1c1ccc(Cl)cc1Cl	-3%	?	26µM*	13%	-10%
COCCCn1c(O)c(/C=C2\N=C(C#N)C(=Nc3ccc(C)cc3)O2)sc1=S	-2%	?	3.3µM*	-8%	8%
CC(Nc1oc(-c2ccc(COc3ccccc3)o2)nc1C#N)c1ccccc1 (centres undefined)	-9%	6.5µM*	9.2µM*	/	7%
Cc1cccc(NC(=S)NCCc2ccccn2)c1	-26%	-10%	-19%	1%	-4%
SMILES	miR-21 reporter	DT40 TDP1 CPT	TDP1 cell noCPT	uPA surface inh	TDP1 inh
COc1ccc(CN2C(=O)C(Cc3ccccc3)Nc3ncnc(N4CCN(c5ccccc5)CC4)c32)cc1 (centres undefined)	/	?	?	-2%	2%
COc1ccccc1C(C(=O)NCc1ccc(F)cc1)N(C(=O)c1csnn1)C1CC1 (centres undefined)	2%	-16%	?	-5%	1%[0.0935 µM]
Cc1onc(-c2c(F)cccc2Cl)c1C(=O)Nc1cccc2nsnc12	13%	16µM*	3.7µM*	/	/
C=CC1=C2C=C(C3CC3)N(CCCOC(C)C)C=C2C(=O)C(C)(OC(=O)c2ccco2)C1=O (centres undefined)	/	/	/	/	11%[12.3 µM]
CCN(C(=O)Cn1nnc2sc3c(c2c1=O)CCC(C(C)(C)C)C3)c1cccc(C)c1 (centres undefined)	8%	16µM*	21µM*	/	2%
CC12CCCC(C(C#N)C(N)=O)(C1)NC(=O)C2C#N (centres undefined)	/	19%	-9%	-5%	/
O=C(CN1C(=O)NC2(CCSC2)C1=O)N1CCN(c2ccc(F)cc2)CC1 (centres undefined)	8%	-5%	-10%	2%	0%
CCOc1ccccc1Nc1nc2c(S(=O)(=O)c3ccc(C)cc3)nnn2c2ccsc12	-1%	-11%	?	/	0%
Cc1ccc(-c2ccc(/C=C/C(=O)c3ccccc3)o2)cc1	-30%	?	23µM*	0%	5%
O=C(CNC(=S)NC(=O)c1cccs1)c1ccccc1	-55%	16µM*	15µM*	6%	-3%
Cc1c([N+](=O)[O-])cnc(Sc2ccccc2)c1[N+](=O)[O-]	/	?	9.2µM*	8.9µM*	/
Cc1ccccc1Cc1c(C)nc2c(-c3ccccc3)c(C)[nH]n2c1=O	?	?	21µM*	/	8%
COC(=O)C1=CN(CC2CCCO2)C=C(C(=O)OC)C1c1ccsc1 (centres undefined)	2%	12%	2%	-5%	0%
COc1cc2cc(-c3ccc(O)cc3O)nc(C)c2cc1OC	-12%	10µM*	6.5µM*	-18%	/
Cn1nnnc1SCCNCc1ccccc1OCc1ccc(F)cc1	-11%	-7%	-11%	1%	-5%
O=C1Nc2ccccc2C(=O)C1(Cl)Cc1ccccc1 (centres undefined)	8%	6.5µM*	5.2µM*	-5%	8%
